{
  "source": "PubChem BioAssay (NCATS)",
  "note": "Unmarked numbers belong to inactive results. Calls follow the shape of the dose curve; as a rule, active = well fitted inhibition curve with a large enough effect; inconclusive = small, poorly fitted or top-dose-only effect; inactive = flat fitted curve, though single readings scatter.",
  "data": [
    {"target": "Phosphoglycerate kinase, glycosomal (Trypanosoma brucei brucei) (UniProt P07378)", "sequence (P07378 whole entry, looked up)": "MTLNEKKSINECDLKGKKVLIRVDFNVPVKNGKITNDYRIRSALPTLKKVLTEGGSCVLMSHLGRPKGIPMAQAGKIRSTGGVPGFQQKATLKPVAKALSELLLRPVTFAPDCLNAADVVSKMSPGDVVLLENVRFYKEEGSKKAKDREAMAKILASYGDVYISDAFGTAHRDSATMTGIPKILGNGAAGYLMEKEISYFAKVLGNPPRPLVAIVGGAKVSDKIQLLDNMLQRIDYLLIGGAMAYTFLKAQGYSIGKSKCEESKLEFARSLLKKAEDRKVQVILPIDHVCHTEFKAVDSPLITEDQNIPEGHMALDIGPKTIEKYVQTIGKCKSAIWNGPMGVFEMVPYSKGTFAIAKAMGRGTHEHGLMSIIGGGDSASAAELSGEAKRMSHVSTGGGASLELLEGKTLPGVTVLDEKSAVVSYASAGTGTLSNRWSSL", "experiment": "qHTS Validation Assay to Find Inhibitors of Phosphoglycerate Kinase (AID 504547);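 also: control wells lack PGK and mark full inhibition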", "conditions": "enzymatic PGK inhibition, coupled luminescence read-out; series mostly up to 57.5 µM; activity, negative = inhibition: at the top concentration", "procedure,_shortened": "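Luminescence end-point (Kinase-Glo Plus, 10 min) after a 60 min room-temperature coupled reaction. GAPDH at 100nM final supplies 1,3-BPG to PGK. Buffer: 100mM TEA pH 7.6, 5mM MgCl2, 0.01% Tween-20. Wells lacking PGK served as controls.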", "units": {"activity, negative = inhibition": "%"}, "values": [
      {"smiles": "O=C(O)CCC(=O)N1CCCC1C(=O)O", "note": "(stereo unspecified)", "activity, negative = inhibition": 1.32},
      {"smiles": "C=C(C)C1CC=C(C(=O)O)CC1", "note": "(stereo unspecified)", "activity, negative = inhibition": 3.77},
      {"smiles": "NCC(O)C1CCCCCCC1", "note": "(stereo unspecified)", "activity, negative = inhibition": 0.876},
      {"smiles": "NC(=O)CNCCC(c1ccccc1)c1ccccc1", "activity, negative = inhibition": -1.57},
      {"smiles": "COc1ccccc1N1CCN(CCCNc2c(C)c(=O)n(C)c(=O)n2C)CC1", "activity, negative = inhibition": 8.56},
      {"smiles": "C[C@@]1(C2CCCC2)Cc2cc(OCC(=O)O)c(Cl)c(Cl)c2C1=O", "activity, negative = inhibition": 5.24},
      {"smiles": "N[C@@H](CS(=O)O)C(=O)O", "activity, negative = inhibition": -1.08},
      {"smiles": "COC(=O)C(C)(N)Cc1ccc(O)cc1", "note": "(stereo unspecified)", "activity, negative = inhibition": 10.9},
      {"smiles": "O=C(O)/C(=C/c1c(C(=O)O)[nH]c2cc(Cl)cc(Cl)c12)c1ccccc1", "activity, negative = inhibition": 1.68},
      {"smiles": "Cn1c(=O)[nH]c2ncn(C)c2c1=O", "activity, negative = inhibition": 8.82},
      {"smiles": "O=C(O)/C=C/c1ccc(O)c(O)c1", "activity, negative = inhibition": 11.8},
      {"smiles": "N[C@@H](Cc1ccc(O)c(I)c1)C(=O)O", "activity, negative = inhibition": 4.12},
      {"smiles": "NC(=O)c1cc[n+](CC2=C(C(=O)O)N3C(=O)[C@@H](NC(=O)[C@@H](c4ccccc4)S(=O)(=O)[O-])[C@H]3SC2)cc1", "activity, negative = inhibition": 5.11},
      {"smiles": "O=[N+]([O-])c1cccc2cn[nH]c12", "activity, negative = inhibition": 10.6},
      {"smiles": "c1ccc2nc(C3=NCCN3)ccc2c1", "activity, negative = inhibition": -3.96},
      {"smiles": "COc1ccccc1N1CCN(CCCCNC(=O)c2ccc3ccccc3c2)CC1", "activity, negative = inhibition": -3.75},
      {"smiles": "O=c1onc2n1-c1cc(Br)ccc1OC2", "activity, negative = inhibition": 4.29},
      {"smiles": "NC(N)=NC(N)=Nc1ccccc1", "activity, negative = inhibition": 5.2},
      {"smiles": "C#CCn1c(=O)c2c(ncn2C)n(C)c1=O", "activity, negative = inhibition": 5.08},
      {"smiles": "O=C(OCCN1CCOCC1)C1(c2ccccc2)CCCCC1", "activity, negative = inhibition": 10.7},
      {"smiles": "CO/N=C(\\C(=O)N[C@@H]1C(=O)N2C(C(=O)O)=C(CSc3nc(=O)c(O)nn3C)CSC12)c1csc(N)n1", "note": "(stereo partly specified)", "activity, negative = inhibition": 1.54}
    ]}
  ]
}
